From PMC7862700, “An all-to-all approach to the identification of sequence-specific readers for epigenetic DNA modifications on cytosine”

How the values were obtained:
Test in all cases: DAPPL (digital affinity profiling via proximity ligation, sequencing); 10 mM Tris-HCl pH 7.5, 50 mM NaCl, 1 mM DTT, 4% glycerol, room temperature, 30 min; GST-TFs on glutathione beads, 16-mer random dsDNA library, 0.1% formaldehyde crosslink after washing; high values mean tight binding
Settings in all cases: protein: recombinant; tags: N-terminal GST; dsDNA, one strand shown
FLI1 = biological target: T1, FLI1 (Homo sapiens, UniProt Q01543 1-452)
T1 sequence: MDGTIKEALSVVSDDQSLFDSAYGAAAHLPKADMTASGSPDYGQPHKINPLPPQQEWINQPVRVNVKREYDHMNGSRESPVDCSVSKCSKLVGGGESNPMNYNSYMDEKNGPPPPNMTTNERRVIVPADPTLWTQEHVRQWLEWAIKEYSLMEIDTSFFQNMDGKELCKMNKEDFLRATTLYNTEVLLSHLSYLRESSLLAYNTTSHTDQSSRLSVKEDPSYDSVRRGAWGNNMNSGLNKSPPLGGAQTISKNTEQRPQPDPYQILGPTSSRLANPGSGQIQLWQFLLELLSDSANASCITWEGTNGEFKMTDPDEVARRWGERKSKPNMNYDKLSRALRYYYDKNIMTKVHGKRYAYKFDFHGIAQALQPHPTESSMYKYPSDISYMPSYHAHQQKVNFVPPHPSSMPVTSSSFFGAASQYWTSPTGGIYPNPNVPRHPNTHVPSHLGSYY
Method in brief: (§1)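 Human transcription factors carrying a GST fusion were produced in yeast, bound to glutathione beads, tagged with DNA barcodes and pooled together with a tag-only sample. Each pool was held with 200 nmole of a random double-stranded 16-mer DNA library in Tris/NaCl/DTT/glycerol buffer for 30 min at room temperature, then washed, crosslinked in 0.1% formaldehyde, proximity-ligated with BsaI/T4 ligase (1 h, 37 °C), PCR-amplified and sequenced on an Illumina NextSeq500. Binding signal is the read frequency of each hexamer for a given factor divided by its frequency in the tag-only sample.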

ELK1 = biological target: T2, ELK1 (Homo sapiens, UniProt P19419 1-428)
T2 sequence: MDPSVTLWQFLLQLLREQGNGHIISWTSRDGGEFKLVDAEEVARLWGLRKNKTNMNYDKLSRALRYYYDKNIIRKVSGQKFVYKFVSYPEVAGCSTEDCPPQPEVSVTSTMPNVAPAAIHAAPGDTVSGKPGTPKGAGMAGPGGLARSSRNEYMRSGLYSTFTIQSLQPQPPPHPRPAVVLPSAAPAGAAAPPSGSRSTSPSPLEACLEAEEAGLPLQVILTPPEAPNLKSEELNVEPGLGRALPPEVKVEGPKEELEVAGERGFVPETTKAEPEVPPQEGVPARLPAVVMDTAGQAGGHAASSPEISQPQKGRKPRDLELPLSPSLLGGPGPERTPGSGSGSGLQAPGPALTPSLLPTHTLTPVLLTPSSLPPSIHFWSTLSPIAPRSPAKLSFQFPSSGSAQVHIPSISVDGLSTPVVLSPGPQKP
Method in brief: as §1

GABPA = biological target: T3, GABPA (Homo sapiens, UniProt Q06546 1-454)
T3 sequence: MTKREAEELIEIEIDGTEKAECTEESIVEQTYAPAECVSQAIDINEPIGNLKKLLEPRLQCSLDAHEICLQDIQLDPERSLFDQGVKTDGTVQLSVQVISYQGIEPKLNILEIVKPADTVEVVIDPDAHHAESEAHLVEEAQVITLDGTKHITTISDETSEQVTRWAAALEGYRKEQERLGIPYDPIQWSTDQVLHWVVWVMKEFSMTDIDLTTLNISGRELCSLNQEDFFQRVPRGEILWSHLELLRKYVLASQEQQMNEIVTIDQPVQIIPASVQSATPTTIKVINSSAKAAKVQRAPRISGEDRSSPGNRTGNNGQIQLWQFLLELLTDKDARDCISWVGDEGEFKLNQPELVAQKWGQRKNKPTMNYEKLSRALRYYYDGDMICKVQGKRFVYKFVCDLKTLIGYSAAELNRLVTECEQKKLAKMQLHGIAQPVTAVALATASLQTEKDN
Method in brief: as §1

ERG = biological target: T4, ERG (Homo sapiens, UniProt P11308 1-479)
T4 sequence: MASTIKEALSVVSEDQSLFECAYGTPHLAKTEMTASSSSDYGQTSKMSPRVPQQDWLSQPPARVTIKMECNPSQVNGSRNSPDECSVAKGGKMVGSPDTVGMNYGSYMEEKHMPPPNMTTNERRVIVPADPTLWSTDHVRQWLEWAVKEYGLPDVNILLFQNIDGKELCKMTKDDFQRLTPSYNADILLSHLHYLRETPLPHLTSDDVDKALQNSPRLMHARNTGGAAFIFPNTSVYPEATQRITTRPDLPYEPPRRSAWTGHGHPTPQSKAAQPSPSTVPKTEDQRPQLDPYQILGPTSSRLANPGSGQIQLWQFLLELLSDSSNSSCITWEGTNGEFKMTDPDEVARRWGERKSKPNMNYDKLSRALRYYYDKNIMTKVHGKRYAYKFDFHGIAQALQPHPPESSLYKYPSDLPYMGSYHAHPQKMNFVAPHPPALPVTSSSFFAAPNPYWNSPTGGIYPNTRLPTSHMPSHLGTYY
Method in brief: as §1

ELF1 = ELF1 (Homo sapiens, UniProt P32519 1-619)
Chain of ELF1 (P32519 whole entry): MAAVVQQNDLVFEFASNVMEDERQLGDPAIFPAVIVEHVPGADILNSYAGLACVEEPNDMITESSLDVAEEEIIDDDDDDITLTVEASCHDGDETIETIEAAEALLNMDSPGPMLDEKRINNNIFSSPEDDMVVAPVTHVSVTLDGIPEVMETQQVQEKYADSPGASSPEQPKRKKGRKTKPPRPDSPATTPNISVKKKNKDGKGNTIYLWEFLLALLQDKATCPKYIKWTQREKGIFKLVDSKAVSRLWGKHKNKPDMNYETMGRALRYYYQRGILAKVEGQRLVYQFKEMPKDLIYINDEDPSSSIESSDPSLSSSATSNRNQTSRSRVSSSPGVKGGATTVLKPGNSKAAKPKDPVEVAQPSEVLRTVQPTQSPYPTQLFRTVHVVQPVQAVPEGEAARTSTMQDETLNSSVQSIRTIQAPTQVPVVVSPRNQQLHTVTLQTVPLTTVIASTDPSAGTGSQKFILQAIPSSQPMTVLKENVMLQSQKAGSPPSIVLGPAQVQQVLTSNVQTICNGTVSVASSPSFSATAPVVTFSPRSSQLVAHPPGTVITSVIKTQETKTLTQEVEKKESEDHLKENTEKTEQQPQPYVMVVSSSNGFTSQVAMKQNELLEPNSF
Method in brief: as §1

EHF = biological target: T5, EHF (Homo sapiens, UniProt Q9NZC4 1-300)
T5 sequence: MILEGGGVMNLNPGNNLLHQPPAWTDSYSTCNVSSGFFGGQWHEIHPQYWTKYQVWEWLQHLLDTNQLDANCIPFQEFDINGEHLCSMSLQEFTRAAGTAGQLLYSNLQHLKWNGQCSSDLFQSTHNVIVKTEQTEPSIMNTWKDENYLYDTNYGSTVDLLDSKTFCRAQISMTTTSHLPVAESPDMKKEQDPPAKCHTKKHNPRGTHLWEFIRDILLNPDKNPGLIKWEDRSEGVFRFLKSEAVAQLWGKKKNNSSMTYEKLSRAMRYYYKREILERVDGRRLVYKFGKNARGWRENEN
Method in brief: as §1

SPI1 = SPI1 (Homo sapiens, UniProt P17947 1-270)
Method in brief: as §1

SPIB = SPIB (Homo sapiens, UniProt Q01892 1-262)
Chain of SPIB (Q01892 whole entry): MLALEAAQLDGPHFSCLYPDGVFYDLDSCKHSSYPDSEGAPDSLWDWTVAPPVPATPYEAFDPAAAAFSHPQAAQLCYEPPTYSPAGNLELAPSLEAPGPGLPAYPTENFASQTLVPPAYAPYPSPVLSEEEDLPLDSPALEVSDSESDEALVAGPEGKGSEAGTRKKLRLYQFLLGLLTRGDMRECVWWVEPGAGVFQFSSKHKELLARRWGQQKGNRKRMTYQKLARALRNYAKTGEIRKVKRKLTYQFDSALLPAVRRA
Method in brief: as §1

ELK3 = biological target: T6, ELK3 (Homo sapiens, UniProt P41970 1-407)
T6 sequence: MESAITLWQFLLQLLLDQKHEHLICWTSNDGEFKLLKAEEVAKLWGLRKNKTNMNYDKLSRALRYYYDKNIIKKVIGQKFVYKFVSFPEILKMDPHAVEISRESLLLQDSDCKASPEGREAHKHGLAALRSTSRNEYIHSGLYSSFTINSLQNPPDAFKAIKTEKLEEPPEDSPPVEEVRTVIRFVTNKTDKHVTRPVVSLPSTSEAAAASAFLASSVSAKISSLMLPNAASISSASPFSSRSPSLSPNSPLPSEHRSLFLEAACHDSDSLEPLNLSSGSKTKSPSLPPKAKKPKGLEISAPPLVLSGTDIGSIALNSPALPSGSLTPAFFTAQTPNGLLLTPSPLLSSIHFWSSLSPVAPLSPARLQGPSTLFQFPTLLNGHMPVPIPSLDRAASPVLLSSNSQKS
Method in brief: as §1

Row | Sequence | binding signal (FLI1) | binding signal (ELK1) | binding signal (GABPA) | binding signal (ERG) | binding signal (ELF1) | binding signal (EHF) | binding signal (SPI1) | binding signal (SPIB) | binding signal (ELK3)
1 | CCATTC | 1.22 fold enrichment (6-mer frequency, TF over GST control) | 1.09 fold enrichment (6-mer frequency, TF over GST control) | 1.1 fold enrichment (6-mer frequency, TF over GST control) | 1.2 fold enrichment (6-mer frequency, TF over GST control) | 1.17 fold enrichment (6-mer frequency, TF over GST control) | 1.07 fold enrichment (6-mer frequency, TF over GST control) | 1.16 fold enrichment (6-mer frequency, TF over GST control) | 1.09 fold enrichment (6-mer frequency, TF over GST control) | 1.29 fold enrichment (6-mer frequency, TF over GST control)
2 | GATATC | 1.55 fold enrichment (6-mer frequency, TF over GST control) | 1.6 fold enrichment (6-mer frequency, TF over GST control) | 1.37 fold enrichment (6-mer frequency, TF over GST control) | 1.9 fold enrichment (6-mer frequency, TF over GST control) | 1.46 fold enrichment (6-mer frequency, TF over GST control) | 1.44 fold enrichment (6-mer frequency, TF over GST control) | 1.4 fold enrichment (6-mer frequency, TF over GST control) | 1.58 fold enrichment (6-mer frequency, TF over GST control) | 1.51 fold enrichment (6-mer frequency, TF over GST control)
3 | CGACGT | 1.23 fold enrichment (6-mer frequency, TF over GST control) | 1.09 fold enrichment (6-mer frequency, TF over GST control) | 1.22 fold enrichment (6-mer frequency, TF over GST control) | 1.06 fold enrichment (6-mer frequency, TF over GST control) | 1.11 fold enrichment (6-mer frequency, TF over GST control) | 1.14 fold enrichment (6-mer frequency, TF over GST control) | 1.08 fold enrichment (6-mer frequency, TF over GST control) | 1 fold enrichment (6-mer frequency, TF over GST control) | 1.07 fold enrichment (6-mer frequency, TF over GST control)
4 | GATACG | 1.11 fold enrichment (6-mer frequency, TF over GST control) | 1.12 fold enrichment (6-mer frequency, TF over GST control) | 1.12 fold enrichment (6-mer frequency, TF over GST control) | 1.11 fold enrichment (6-mer frequency, TF over GST control) | 1.15 fold enrichment (6-mer frequency, TF over GST control) | 1.24 fold enrichment (6-mer frequency, TF over GST control) | 1.04 fold enrichment (6-mer frequency, TF over GST control) | 1.17 fold enrichment (6-mer frequency, TF over GST control) | 1.18 fold enrichment (6-mer frequency, TF over GST control)
5 | ACACTG | 1.08 fold enrichment (6-mer frequency, TF over GST control) | 1.13 fold enrichment (6-mer frequency, TF over GST control) | 1.13 fold enrichment (6-mer frequency, TF over GST control) | 1.07 fold enrichment (6-mer frequency, TF over GST control) | 1.09 fold enrichment (6-mer frequency, TF over GST control) | 1.11 fold enrichment (6-mer frequency, TF over GST control) | 1.07 fold enrichment (6-mer frequency, TF over GST control) | 1.04 fold enrichment (6-mer frequency, TF over GST control) | 1.04 fold enrichment (6-mer frequency, TF over GST control)
6 | TATGCG | 1.5 fold enrichment (6-mer frequency, TF over GST control) | 1.42 fold enrichment (6-mer frequency, TF over GST control) | 1.35 fold enrichment (6-mer frequency, TF over GST control) | 1.31 fold enrichment (6-mer frequency, TF over GST control) | 1.31 fold enrichment (6-mer frequency, TF over GST control) | 1.37 fold enrichment (6-mer frequency, TF over GST control) | 1.32 fold enrichment (6-mer frequency, TF over GST control) | 1.29 fold enrichment (6-mer frequency, TF over GST control) | 1.39 fold enrichment (6-mer frequency, TF over GST control)
7 | ACACTA | 1.11 fold enrichment (6-mer frequency, TF over GST control) | 1.17 fold enrichment (6-mer frequency, TF over GST control) | 1.13 fold enrichment (6-mer frequency, TF over GST control) | 1.12 fold enrichment (6-mer frequency, TF over GST control) | 1.19 fold enrichment (6-mer frequency, TF over GST control) | 1.15 fold enrichment (6-mer frequency, TF over GST control) | 1.11 fold enrichment (6-mer frequency, TF over GST control) | 1.09 fold enrichment (6-mer frequency, TF over GST control) | 1.1 fold enrichment (6-mer frequency, TF over GST control)
